What follows are sequences tested against CNPPD1 (assay: pooled miR-30 sensor sort-seq; sequence = guide strand). Details: shRNA.
Note: reference of the scale not given here.

Sequence | sensor-assay potency score (higher = more potent)
TCTGTGTAGGTGTACCAGCCTC | -1.36
TTCAATGTACACCAGAGCCAGC | -1.25
TGAAAAGGGAACATTGCTGAGG | -0.362
ATGAGCTACGTATTTCTTCTGG | -0.315
TTCGACAGCAATGTCTGCCACC | -0.8
TTCGTCGTTGAAGACCTCCTCC | 0.0687
TAGTCTGGGTTTCGGTGCCGGA | -1.29
TCTCTCTGGAGCTTCTGGCAAA | -0.958
TAGAGCCTCCTTCGGATCCGGG | -1.33
TTACTGGCCACCATCATGGAGA | -0.834
TATGCCACAGCTAACAGGCAAG | -1.37
TATTTCTTCTGGAGTCGGCGAA | -0.148

What follows are sequences tested against CNTD1 in the same assay as above. Details: shRNA.

Sequence | sensor-assay potency score (higher = more potent)
TAGACTGCTGTCTCCCCGGAGT | -0.817
TAAACTTGTTGACAAGCTGCTG | -0.0466
TTTGGATGAAAGCACTTGCTGC | -0.907
TCTCTTATTATCTCTTGGCTGG | -0.35
TTTAGTGTGTAGATAGCCTAGA | 0.238
TAAGAGAACTCAGCAATGCTTG | -0.451
TTACCATAAACCTTTCTAGGAT | -0.637
TTTTGGATGAAAGCACTTGCTG | -1.34
TTCATGCAGAAGATAGACCAGG | -0.656
AAACTTGTTGACAAGCTGCTGT | 0.446
TTCTAGGATTTCTACAGCCTGG | -0.787

The sequences below were run against COBRA1 in the same assay as above. Details: shRNA.

Sequence | sensor-assay potency score (higher = more potent)
ATGAGCATCGGGAGGAACCTGG | -1.62
TTGGATATGAGACTGGGGCTTT | -0.217
TTGCTGTCCACGAACCGCTCTC | -0.427
TTTTTTCTCCGGAACCTTGGGC | 0.129
TTCTTGTTCCTCTGCTTGGTGA | -1.3
TTCTGATCCACATTGAAAGTGT | -0.064
TGACACTCGCTCCAGCAGCTTG | -1.51
TACAGCTTCACGTTCTTCCCCA | 0.123
ATGAGCTCTACCTCCATCTTGG | -0.766
TTCTCTGTCTGGAACTGCTCGA | -0.254
AAACTTAGTGAAGCTTTCGGGA | -0.764

What follows are sequences tested against COG2 in the same assay as above. Details: shRNA.

Sequence | sensor-assay potency score (higher = more potent)
TTTAATACATCTGACACGGTTT | -0.235
TTGTCGTCGTCGCTCATGCCAC | -1.52
TTCCACTTCTTATTGAAGCTGT | 0.407
TTAATCTCTTTACACTAGCCTG | -1.22
